Source: PubChem BioAssay (National Center for Advancing Translational Sciences (NCATS))
AMA1 RON2 block: inhibitors of Plasmodium falciparum AMA1-RON2 interaction. AlphaScreen AMA1-biotinylated RON2 peptide binding. actives 0.2% (n = 360,000). Potency, µM (series often up to 58.2 µM), hits mostly inhibitors. AID 720542; also: nearly all actives have a fitted effect of over 45% in size
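AMA1 (3D7) with his tag at 25 nM final met compounds first, then biotinylated RON2 peptide at 25 nM; detection used donor plus acceptor beads, 10 µg/mL apiece, read by AlphaScreen after 30 min at room temperature.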
SARS PLpro yeast: SARS-CoV PLP inhibition in yeast | S. cerevisiae expressing SARS-CoV PLpro, growth rescue | actives 0.19% (n = 330,000) | Potency, µM (highest dose often 32.9 µM), actives largely listed as activators; calls by dose curve; also: nearly all actives have a fitted effect of over 55% in size
CHX counter: counter-screen hit for Shiga toxin inhibitors, cycloheximide; cell reporter, cycloheximide protein synthesis inhibition counterscreen; max response, %; actives 12% (n = 300,000); in the data active = max response mostly above about 13%, no sharp cut-off; inactive = mostly below about 14%; also: read at 38.3 µM for the half of the compounds with a filed dose
Shiga toxin inh: blocks Shiga toxin action in Vero cells; Vero cells, Shiga toxin protein synthesis inhibition reporter; AID 2315; inhibition, % at 38.7 µM; actives 9.2% (n = 290,000); in the data active = inhibition mostly above about 28%, no sharp cut-off; inactive = mostly below about 43%
Pf growth 48h: P. falciparum growth inhibition at 48 hours (one generation); Potency, µM (doses to about 28.7 µM), actives largely listed as inhibitors; actives 5.9% (n = 310,000); AID 504832; P. falciparum luciferase growth in erythrocytes, 48 h
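Firefly luciferase activity from engineered P. falciparum reports growth; inhibitors lower the luminescent signal. Cultures contained 2% hematocrit erythrocytes at 0.1% final parasitemia.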
Pf growth 96h: P. falciparum growth inhibition at 96 hours | P. falciparum luciferase reporter growth, 96 h | Potency, µM (highest dose often 28.7 µM), usual class: inhibitors | actives 6.9% (n = 320,000)
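96 h incubation, 37 C, 5% CO2, of luciferase-reporter P. falciparum-infected RBCs (2% hematocrit, 0.05% parasitemia final) with test compounds; endpoint luminescence.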
Large screens that a line does not name were inactive. Rows were chosen to be rich in hits. Some 19% of all compounds tested hit in one or more screens of this group. Unless noted, calls follow the shape of the dose curve; as a rule, active = well fitted curve in the direction sought with a large enough effect; inconclusive = small, poorly fitted or top-dose-only effect, or another doubt; inactive = no such curve, though single readings can be large; an effect the other way counts as inactive or inconclusive.

O=c1[nH]nc(Br)c(=O)n1C(c1ccccc1)c1ccccc1	none (no result: SARS PLpro yeast, CHX counter, Shiga toxin inh, Pf growth 48h, Pf growth 96h)
CCC(C)NC(=O)C1CC(c2ccc(OC)cc2)=NO1 (stereo not drawn)	none (no result: Pf growth 96h)
COc1ccc(NC(=O)c2cc3ccccc3o2)cc1S(=O)(=O)N1CCCCC1	none (no result: CHX counter, Shiga toxin inh, Pf growth 48h, Pf growth 96h)
COc1ccc(NCN2C(=O)C3C4C=CC(C4)C3C2=O)cc1 (stereo not drawn)	Pf growth 96h 10.4µM
O=C(CN1CCN(S(=O)(=O)c2ccc(Br)cc2)CC1)Nc1ccc(F)cc1	Pf growth 48h 4.1µM
CC1Cc2ccccc2N1C(=O)CSc1nnnn1Cc1ccccc1 (stereo not drawn)	none
Cc1cccc(C(=O)OCc2cncs2)c1	CHX counter 33
O=C(N1CCCC1)C12CCC3CC(CC(C3)C1)C2	Pf growth 96h 9.28µM (no result: Pf growth 48h)
O=C(/C=C/c1cccs1)Nc1ccc(S(=O)(=O)Nc2ncccn2)cc1	none
Cc1nc2c(sc3nc4c(cc32)COC(C)(C)C4)c(=O)n1CC(=O)NCc1ccco1	CHX counter 24.2, Shiga toxin inh 39.1, Pf growth 96h inconclusive
CCOC(=O)Cn1nc(-c2ccccc2)ccc1=O	none
Cc1c(Cl)cccc1NC(=O)CSc1nc(=O)n(CCCN2CCOCC2)c2c1CCCC2	none (no result: SARS PLpro yeast, CHX counter, Shiga toxin inh, Pf growth 48h, Pf growth 96h)
C/C=C/C=C/C(=O)N1CC[C@]23c4ccccc4N[C@H]4N(C)c5cccc6c5[C@]42CCN([C@H]6C2OC2(C)C)[C@H]13 (stereo partly drawn)	AMA1 RON2 block inconclusive, Pf growth 48h 12µM
O=C(Nc1ccc(CN2CCCCC2)cc1)c1cccc(F)c1	CHX counter 31.4, Shiga toxin inh 39.5
CC(CCO)Nc1nc2c(c(=O)n(C)c(=O)n2C)n1Cc1cccc(Br)c1 (stereo not drawn)	Pf growth 48h inconclusive (no result: Pf growth 96h)
CCOc1ccc2cc(C#N)c(SCC(=O)N3CCOCC3)nc2c1	CHX counter 30.0, Shiga toxin inh 101.0
Cc1cc(Br)ccc1NC(=O)CN(C)C(=O)c1cccc(S(=O)(=O)N2CCN(C)CC2)c1	none (no result: SARS PLpro yeast, CHX counter, Shiga toxin inh, Pf growth 48h, Pf growth 96h)
Cc1cccnc1NC(=O)c1ccc(OCC2CCCO2)cc1 (stereo not drawn)	none (no result: CHX counter, Shiga toxin inh)
O=C(Cc1cc(=O)[nH][nH]1)N/N=C/c1ccccc1Cl	none
O=[N+]([O-])c1ccccc1C(=Nc1ccccc1)c1c(O)cc(O)cc1O	none (no result: SARS PLpro yeast, CHX counter, Shiga toxin inh, Pf growth 48h, Pf growth 96h)
COC(=O)c1ccc(/C=C/C(=O)OCC(=O)Nc2ncc(Cl)cc2Cl)cc1	Pf growth 48h 11.7µM, Pf growth 96h inconclusive (no result: CHX counter, Shiga toxin inh)
COC(=O)c1ccccc1NC(=O)Cn1c(=O)n(CCC(=O)NC2CCN(Cc3ccccc3)CC2)c(=O)c2ccccc21	Pf growth 96h 9.28µM
Cc1cc(C)c(C(=O)NCCCN2CCOCC2)c(C)c1	Pf growth 96h inconclusive
CCn1cc(CCC(=O)NCc2cccc(OC)c2OC)c2ccccc21	none
CC(C)c1ccc(NC(=O)CSc2nc(=O)n(CCN3CCOCC3)c3c2CCC3)cc1	Pf growth 48h inconclusive, Pf growth 96h inconclusive (no result: CHX counter, Shiga toxin inh)
O=C(COC(=O)Cc1ccc2c(c1)OCCO2)Nc1ccc(S(=O)(=O)N2CCCC2)cc1	none (no result: Pf growth 96h)
O=C(CCN1C(=O)CSC1=O)Nc1ccccc1	none (no result: Pf growth 96h)
O=C(NCCN1CCCCC1)Nc1cccc(C(F)(F)F)c1	Pf growth 48h inconclusive
COc1ccc(/C=N/Nc2ncnc(Cl)c2N)cc1OC	CHX counter 14
O=C(NC1CCCCC1)C(c1ccccc1)N(Cc1ccco1)C(=O)Cn1cnc2ccccc21 (stereo not drawn)	Pf growth 48h 3.7µM
COCCCNC(=O)c1ccc(Cn2c(=O)c3ccccc3n(Cc3cc(C)ccc3C)c2=O)cc1	AMA1 RON2 block inconclusive, Pf growth 48h 13µM (no result: Pf growth 96h)
Cc1cc(N2CCCCCC2)n2nc(C)c(-c3ccccc3)c2n1	Pf growth 96h inconclusive
Cc1nc(Nc2ccccc2)sc1C	CHX counter 46, Shiga toxin inh 71, Pf growth 48h inconclusive, Pf growth 96h inconclusive
COCCCNc1ncnc2c1[nH]c1ccccc12	none (no result: AMA1 RON2 block)
O=C(CN1CCOCC1)Nc1nc2ccc(Br)cc2s1	none (no result: Pf growth 96h)
O=C(c1cc(-c2ccccc2)on1)N1CCN(C(=O)c2ccco2)CC1	CHX counter 19
CCOc1ccc(NC(=O)C2CCCN(S(=O)(=O)c3ccc4c(c3)CCCN4C(C)=O)C2)cc1 (stereo not drawn)	Pf growth 48h 12µM, Pf growth 96h inconclusive
Cc1cc(N/C=C/C(=O)c2ccccc2)ccc1Br	CHX counter 37, Shiga toxin inh 56, Pf growth 96h inconclusive
CCOC(=O)N1CCN(C(=O)/C(=C/c2ccc(F)cc2)NC(=O)c2ccccc2)CC1	Pf growth 96h 3.29µM
COc1ccccc1N1C(C)=CC(=C(C#N)c2nc3ccccc3s2)C=C1C	CHX counter 22, Pf growth 48h 9.3µM, Pf growth 96h inconclusive
Cc1cccc(N2CCN(C(=O)CCCn3c(=O)c4cccn4c4cccnc43)CC2)c1C	Pf growth 48h inconclusive, Pf growth 96h 12µM
O=[N+]([O-])c1ccc(N2CCN(c3ccccc3O)CC2)c(Cl)c1	AMA1 RON2 block inconclusive, CHX counter 47.7, Shiga toxin inh 133.1, Pf growth 48h inconclusive, Pf growth 96h inconclusive
O=C(NCCN1CCCCC1)c1cc(Cl)ccc1Cl	Pf growth 96h 4.7µM
COC(=O)[C@]12CCCCC=C1N(Cc1cccc3ccccc13)C(=O)[C@H](CC(=O)NCC1CCCCC1)C2	none (no result: SARS PLpro yeast, CHX counter, Shiga toxin inh, Pf growth 48h, Pf growth 96h)
CCOC(=O)c1sc(Nc2ccc(Br)cc2)nc1C	CHX counter 29.6, Shiga toxin inh 89.2, Pf growth 48h inconclusive, Pf growth 96h inconclusive
Nc1ncnc2c1C1(CCCCC1)Cc1ccccc1-2	SARS PLpro yeast inconclusive, Pf growth 96h 8.3µM
Cc1nnc(SCCC(=O)Nc2nc(-c3ccccc3)ns2)s1	Pf growth 96h inconclusive (no result: SARS PLpro yeast)
COCCNC(=O)C(C)OC(=O)C1=Cc2ccccc2OC1 (stereo not drawn)	CHX counter 15, Pf growth 96h inconclusive
CCC(C)NC(=O)CN(c1cc(Cl)cc(Cl)c1)S(C)(=O)=O (stereo not drawn)	Pf growth 96h inconclusive
Cc1cccc(C(=O)NCC(=O)Nc2ccncc2)c1	none (no result: SARS PLpro yeast, CHX counter, Shiga toxin inh)
O=C(Nc1nccs1)c1ccc(N2C(=O)[C@@H]3[C@H](C2=O)[C@H]2C=C[C@@H]3C2)cc1	CHX counter 26.1, Shiga toxin inh 54.4, Pf growth 48h inconclusive, Pf growth 96h inconclusive
